Measurements taken from PubChem BioAssay (NCATS).
Inconclusive results are not listed. Activity calls are given as the source filed them. Unless noted, calls follow the shape of the dose curve; as a rule, active = well fitted inhibition curve with a large enough effect; inconclusive = small, poorly fitted or top-dose-only effect; inactive = no such curve, though single readings can be large or run the other way. Residues, ends and D or L forms follow the SMILES beside them. *: point of attachment. Cbz = O=C(OCc1ccccc1)*

Experiments:
[1] = qHTS profiling of the MIPE4 collection as inhibitors of Plasmodium falciparum (HB3) proliferation (AID 743347; call rule not given here;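 also: plate controls were DMSO vehicle wells for no effect and artemisinin wells for full effect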); conditions: P. falciparum HB3 in erythrocytes, SYBR Green DNA, 72 h; at 28.5 µM (top of the series) unless noted
In short: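 Parasite DNA was quantified by SYBR Green I fluorescence (ex 485, em 535 nm) after overnight lysis in saponin/Triton buffer at room temperature. Cultures at 0.3% parasitemia and 2.5% hematocrit were first exposed to compound for 72 h at 37 C; signals were normalised to artemisinin (0.29 uM) and vehicle wells.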

[2] = High-throughput drug toxicity screening in the BPDCN cell line Gen2.2 (AID 1224824; call rule not given here;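 also: cells exposed to compounds for 48 h before reading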); conditions: Gen2.2 BPDCN cells; at 45.8 µM (top of the series) unless noted
In short: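 Seed 500 exponentially growing Gen2.2 cells/well; add compounds by pin tool; incubate 48 h, 37 °C, 5% CO2; add CellTiter-Glo, 15 min RT; read luminescence. % activity vs DMSO (100%) and bortezomib (0%).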

[3] = High-throughput drug toxicity screening in the BPDCN cell line Cal-1 (AID 1224825; call rule not given here); conditions: Cal-1 BPDCN cell viability, qHTS; at 45.8 µM (top of the series) unless noted
In short: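 Viability of the BPDCN line Cal-1 is measured as ATP-based luminescence (CellTiter-Glo) following 48 h incubation with compounds. Percent activity uses DMSO-treated wells as 100% and 9.2 uM bortezomib as 0%.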

[4] = qHTS assay for measurement of the activity of small molecule inhibitors on Zika virus induced Caspase-3 activity in human iPSC derived neural progenitor cells (hNPCs) (AID 1224857); also: nearly all actives have a fitted effect of over 65% in size; also: potency is read from the fitted curve at half-maximal effect
In short: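 Percent inhibition of virus-induced caspase-3/7 luminescence (Caspase-Glo), scaled between uninfected cells and Zika-infected cells. hNPCs received compound 1 hr before ZIKV at 2 FFU/cell, with 6 hours infection at 37 C.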

[5] = qHTS assay for measurement of the activity of small molecule inhibitors on Zika virus induced Caspase-3 activity in human astrocytoma cells (AID 1224859); also: potency is read from the fitted curve at half-maximal effect
In short: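 Luminescent caspase-3/7 read-out (30 min reagent, room temperature) in human SNB-19 cells infected 6 h with ZIKV (2 FFU/cell) after 1 h compound pre-incubation; Data were normalised to uninfected and infected wells.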

[6] = qHTS Screen of the MIPE 4.0 Collection Against Ewings Sarcoma (RDES) (AID 1259252); also: nearly all actives have a fitted effect of over 35% in size; also: potency is read from the fitted curve at half-maximal effect
In short: (§1)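 Measured: ATP luminescence (CellTiter-Glo) 10 min after reagent addition, following 48 h drug treatment. Relative luciferase units converted to percent activity, with no-cell wells as full and DMSO wells as zero inhibition.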

[7] = qHTS Screen of the MIPE 4.0 Collection Against Ewings Sarcoma (TC71) (AID 1259253); also: nearly all actives have a fitted effect of over 40% in size; also: potency is read from the fitted curve at half-maximal effect
In short: as §1

[8] = qHTS Screen of the MIPE 4.0 Collection Against Ewings Sarcoma (EW8) (AID 1259255); also: nearly all actives have a fitted effect of over 35% in size; also: potency is read from the fitted curve at half-maximal effect;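 as to viability: 100% = DMSO-treated cells and 0% = medium-only wells without cells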
In short: as §1

[9] = qHTS Screen of the MIPE 4.0 Collection Against Ewings Sarcoma (TC32) (AID 1259256); also: nearly all actives have a fitted effect of over 45% in size; also: potency is read from the fitted curve at half-maximal effect
In short: as §1

[10] = P-glycoprotein substrates identified in KB-3-1 adenocarcinoma cell line, qHTS therapeutic library screen (AID 1346986); also: nearly all actives have a fitted effect of over 60% in size
In short: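 Using luminescence to quantify ATP, parental and P-gp-overexpressing KB cells were compared after 72 h compound titration. KB-8-5-11 was also run with the P-gp inhibitor tariquidar.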

Compound	growth, % of control [1]	cell viability, % of control (lower = more cytotoxic) [2]	viability (% of control) [3]	Potency [4]	Potency [5]	Potency [6]	Potency [7]	Potency [8]	Potency [9]	Potency [10]
COc1ccc(CCC(=O)c2c(O)cc(O[C@@H]3O[C@H](CO)[C@@H](O)[C@H](O)[C@@H]3O[C@@H]3O[C@@H](C)[C@H](O)[C@@H](O)[C@@H]3O)cc2O)cc1O	6.55%	77%	106%	inactive	inactive	9350 nM (active)	9350 nM (active)	10500 nM (active)	–	–
CC(C)C[C@@H](C=O)NC(=O)[C@H](CC(C)C)NC(=O)[C@H](CC(C)C)NC(=O)OCc1ccccc1 (Cbz-Leu-Leu-Leu-aldehyde)	6.33%	5.4%	4.19%	inactive	inactive	469 nM (active)	590 nM (active)	332 nM (active)	372 nM (active)	–
COC1=C(OC)C(=O)C(CC=C(C)CCC=C(C)CCC=C(C)CCC=C(C)CCC=C(C)CCC=C(C)CCC=C(C)CCC=C(C)CCC=C(C)CCC=C(C)C)=C(C)C1=O	97.8%	125%	111%	inactive	inactive	inactive	inactive	inactive	inactive	–
Cc1ccc([N+](=O)[O-])cc1S(=O)(=O)N(C)N=Cc1cnc2ccc(Br)cn12	3.45%	28.8%	3.92%	inactive	inactive	29.6 nM (active)	20.9 nM (active)	37.2 nM (active)	–	–
C[C@H]1[C@@H](OC(=O)CCC(=O)O)O[C@@H]2O[C@@]3(C)CC[C@@H]4[C@H](C)CC[C@@H]1[C@@]24OO3	8.92%	9.55%	5.3%	inactive	inactive	1870 nM (active)	1320 nM (active)	1660 nM (active)	–	–
N#CNC(=NCCCCCCOc1ccc(Cl)cc1)Nc1ccncc1	3.38%	25.6%	2.53%	inactive	inactive	inactive	1.3 nM (active)	3 nM (active)	–	–
C[C@H](NCc1ccc(OCc2cccc(F)c2)cc1)C(N)=O	3.17%	13.6%	4.81%	inactive	inactive	14800 nM (active)	14800 nM (active)	8330 nM (active)	–	–
C=C1C[C@@]2(O)O[C@@]3(C[C@H]2C(C)C)[C@H](C)CC[C@H]13	–	67.8%	101%	inactive	inactive	inactive	inactive	–	inactive	inactive
C=CC(=O)Nc1cccc(Nc2nc(NC3CCC(N(C)C)CC3)nc3c2ncn3C(C)C)c1 (stereo not given)	4.69%	5.58%	2.19%	inactive	inactive	14.8 nM (active)	469 nM (active)	526 nM (active)	418 nM (active)	–
Cn1cc(C[C@@H](N)C(=O)O)c2ccccc21	98.8% [at 9.64 µM]	152% [at 23.2 µM]	126% [at 23.2 µM]	inactive	inactive	inactive	inactive	inactive	inactive	–
C[C@H](O)[C@@H]1C(=O)N2C(C(=O)O)=C(S[C@@H]3CN[C@H](CNS(N)(=O)=O)C3)[C@@H](C)[C@@H]12	87.8%	119%	112%	inactive	inactive	inactive	inactive	inactive	–	inactive
FC(F)(F)c1ccc(Nc2nc3ccc(Oc4ccnc(-c5ncc(C(F)(F)F)[nH]5)c4)cc3[nH]2)cc1	7.1%	14.5%	24.9%	inactive	inactive	11800 nM (active)	13200 nM (active)	11800 nM (active)	9350 nM (active)	–
Oc1cc(-c2nc(-c3ccccc3)[nH]c2-c2ccncc2)ccc1Cl	3.61%	3.91%	5.51%	inactive	inactive	18700 nM (active)	26400 nM (active)	23500 nM (active)	–	–
C[C@H]1COc2c(N3CCN(C)CC3)c(F)cc3c(=O)c(C(=O)O)cn1c23	60.4%	160%	100%	inactive	inactive	inactive	inactive	inactive	–	–
NC1=N[C@H]2[C@H](CS[C@H]2CCCCC(=O)O)N1	–	175% [at 23.2 µM]	126% [at 23.2 µM]	inactive	inactive	inactive	inactive	–	inactive	inactive
COc1ccc2cc([S+]([O-])Cc3ncc(C)c(OC)c3C)nc2c1	41.2%	70.5%	107%	inactive	inactive	inactive	inactive	–	inactive	inactive
C[C@](Cc1c[nH]c2ccccc12)(NC(=O)OC1C2CC3CC(C2)CC1C3)C(=O)NC[C@H](NC(=O)CCC(=O)O)c1ccccc1 (stereo not given in full)	10.5%	308%	4.7%	inactive	inactive	inactive	inactive	inactive	–	–
CC(=O)N[C@H]1[C@@H]([C@H](O)[C@H](O)CO)OC(C(=O)O)=C[C@@H]1N=C(N)N	–	114%	124%	inactive	inactive	inactive	inactive	–	inactive	inactive
COc1cccc2c1C(=O)c1c(O)c3c(c(O)c1C2=O)C[C@@](O)(C(=O)CO)C[C@H]3O[C@H]1C[C@H](N)[C@H](O)[C@H](C)O1	1.64%	6.45%	4.57%	inactive	inactive	187 nM (active)	74.3 nM (active)	26.4 nM (active)	–	–

Compound	growth, % of control [1]	cell viability, % of control (lower = more cytotoxic) [2]	viability (% of control) [3]	Potency [4]	Potency [5]	Potency [6]	Potency [7]	Potency [8]	Potency [9]	Potency [10]
c1ccc(CNc2nc(NCc3ccccc3)c3ccccc3n2)cc1	8.52%	6.1%	2.67%	inactive	inactive	20900 nM (active)	26400 nM (active)	20900 nM (active)	–	–
O=C(C=CC=Cc1ccc2c(c1)OCO2)N1CCCCC1	95%	122%	101%	14800 nM (active)	10500 nM (active)	inactive	inactive	inactive	–	–
C#CCC(Cc1cnc2nc(N)nc(N)c2n1)c1ccc(C(=O)N[C@@H](CCC(=O)O)C(=O)O)cc1 (stereo not given in full)	18%	51.7%	36.9%	inactive	inactive	37.2 nM (active)	37.2 nM (active)	37.2 nM (active)	33.2 nM (active)	–
COc1cc(C(=O)NC2CCN(C)CC2)ccc1Nc1ncc2c(n1)N(C1CCCC1)CCC(=O)N2C(C)C	6.9%	6.24%	2.49%	inactive	inactive	2350 nM (active)	2090 nM (active)	2090 nM (active)	2350 nM (active)	–
CC(=O)OC[C@@H]1O[C@@H](n2ccc(=O)[nH]c2=O)[C@H](OC(C)=O)[C@H]1OC(C)=O	250%	154%	104%	inactive	inactive	inactive	inactive	inactive	inactive	–
COc1cc(C(C)C)c(Oc2cnc(NC(CO)CO)nc2N)cc1I	97.9%	294%	1.88%	inactive	inactive	935 nM (active)	1050 nM (active)	7430 nM (active)	1480 nM (active)	–
O=c1[nH]c(=O)n([C@H]2C[C@@H](O)[C@@H](CO)O2)cc1C=CBr	–	164%	115%	inactive	inactive	inactive	inactive	inactive	–	inactive
NC(=O)N1CCC(CC(=O)N2CCC([C@H]3c4ncc(Br)cc4CCc4cc(Cl)cc(Br)c43)CC2)CC1	9.54%	82.6%	6.4%	inactive	inactive	20900 nM (active)	16600 nM (active)	16600 nM (active)	–	–
CN(C)CC(=O)N1CCC(c2ccc(NC(=O)c3ncc(C#N)[nH]3)c(C3=CCCCC3)c2)CC1	9.47%	168%	28.6%	inactive	inactive	13200 nM (active)	16600 nM (active)	18700 nM (active)	–	–
C[C@H]1C[C@H]2[C@@H]3CCC4=CC(=O)C=C[C@]4(C)[C@@H]3C(=O)C[C@]2(C)[C@@]1(O)C(=O)CO	86.6%	87.7%	108%	inactive	inactive	inactive	inactive	inactive	inactive	–
COc1ccnc2[nH]cc(C(=O)C(=O)N3CCN(C(=O)c4ccccc4)C[C@@H]3C)c12	99.1%	172%	119%	inactive	inactive	inactive	2640 nM (active)	inactive	–	–
C[C@H](NC(=O)C(C#N)=Cc1cccc(Br)n1)c1ccccc1	22%	5.54%	4.37%	inactive	inactive	16600 nM (active)	20900 nM (active)	16600 nM (active)	18700 nM (active)	–
CC(O)(C#Cc1ccc2c(c1)N(c1nc(N)ncc1Cl)CC2)c1nccs1 (stereo not given)	5.79%	279%	37.2%	inactive	inactive	16600 nM (active)	20900 nM (active)	20900 nM (active)	20900 nM (active)	–
CCCCCCCN(CC)CCCC(O)c1ccc(NS(C)(=O)=O)cc1 (stereo not given)	54%	213%	81.4%	inactive	inactive	inactive	inactive	inactive	inactive	–
COc1cc([C@@H]2c3cc4c(cc3[C@@H](O[C@@H]3O[C@@H]5CO[C@@H](c6cccs6)O[C@@H]5[C@H](O)[C@@H]3O)[C@H]3COC(=O)[C@H]23)OCO4)cc(OC)c1O	5.8%	27.7%	5.23%	inactive	inactive	264 nM (active)	148 nM (active)	29.6 nM (active)	–	–
CON=C(C(=O)N[C@@H]1C(=O)N2C(C(=O)O)=C(Cn3ccc(=N)n3CCO)CS[C@H]12)c1csc(N)n1	–	137%	95.7%	inactive	inactive	inactive	inactive	inactive	–	inactive
COc1cccc2c1C(=O)c1c(O)c3c(c(O)c1C2=O)C[C@@](O)(C(=O)CO)C[C@@H]3O[C@H]1C[C@H](N)[C@@H](O)[C@H](C)O1	2.54%	8.09%	4.51%	inactive	inactive	264 nM (active)	187 nM (active)	29.6 nM (active)	4.2 nM (active)	–
C[N+](C)([O-])CCNc1ccc(NCC[N+](C)(C)[O-])c2c1C(=O)c1c(O)ccc(O)c1C2=O	–	105%	19.7%	inactive	–	18700 nM (active)	16600 nM (active)	20900 nM (active)	inactive	–
CC1(C)O[C@@H]2C[C@H]3[C@@H]4CCC5=CC(=O)C=C[C@]5(C)[C@@H]4[C@@H](O)C[C@]3(C)[C@]2(C(=O)CO)O1	5.96%	97.8%	46.1%	inactive	–	inactive	inactive	inactive	inactive	inactive
